Measured values taken from PubChem BioAssay (EPA / NIEHS).
Records with an inconclusive call do not appear. The source made the active and inactive calls. The calls were made as follows: active = hit-call score of the fitted dose curve at least 0.9, where 1 is the maximum; inconclusive = response in the unintended direction; inactive = score below 0.9.

Experiment: ACEA_ER_80hr: ACEA Biosciences xCELLigence Real-Time Cell Analysis on Estrogen Receptor Agonism for Proliferation (AID 2282667)
Conditions: T47D proliferation, impedance (xCELLigence), 80 h
Procedure: ACEA_ER is a cell-based, single-readout assay that uses T47D, a human breast cell line, with measurements taken at 80 hours after chemical dosing in a 96-well plate, although TO2 (mc0.srcf) used a 384-well plate. Differences in plate size can be ignored given data normalization.ACEA_ER_80hr is one of two assay component(s) measured or calculated from the ACEA_ER assay. It is designed to make measurements of real-time cell-growth kinetics, a form of growth reporter, as detected with electrical impedance signals by Real-Time Cell Electrode Sensor (RT-CES) technology.Data from the assay component ACEA_ER_80hr was analyzed into 1 assay endpoint. This assay endpoint, ACEA_ER_80hr_Positive, was analyzed in the positive analysis fitting direction relative to DMSO as the negative control and baseline of activity. Using a type of growth reporter, measures of the cells for gain-of-signal activity can be used to understand the signaling at the pathway-level as they relate to the gene ESR1. Furthermore, this assay endpoint can be referred to as a primary readout, because this assay has produced multiple assay endpoints where this one serves a signaling function. To generalize the intended target to other relatable targets, this assay endpoint is annotated to the nuclear receptor intended target family, where the subfamily is steroidal.
The xCELLigence system Multi-E-Plate stations were used to measure the time-dependent response to chemicals. Each compound was tested in an eight-point, 1:4 serial dilution series starting at a maximum final concentration of 100 uM. A maximum starting concentration of 0.5% DMSO was present in the 100 uM chemical samples and was diluted along with the test article dilution series. The screen was performed in biological duplicate using two separate, 96-well, E-Plates 96 for each dilution series (n = 2). Positive controls (MG132 and E2) and a negative control (assay media) were tested in quadruplicate on each testing plate. […] Reference compounds were tested with 8 concentrations with 1:5 serial dilutions. All screening was carried out by ACEA Biosciences, Inc. (San Diego, CA). T-47D cells purchased from ATCC were maintained in RPMI1640 media supplemented with 10% characterized fetal bovine serum (FBS). […] Cells were then detached and seeded in E-Plates 96 in assay medium. After overnight monitoring of growth once every hour, compounds were added to […] cells and remained in the medium until the end of the experiment. Cellular responses were then recorded once every 5 min for the first 5 h, and once every hour for an additional 100 h.

| Compound | outcome |
| --- | --- |
| CNC(=O)CSP(=S)(OC)OC | inactive |
| CCCN(CCC)c1c([N+](=O)[O-])cc(C(F)(F)F)cc1[N+](=O)[O-] | inactive |
| Cc1[nH]c(=O)n(C(C)(C)C)c(=O)c1Cl | inactive |
| COP(=O)(OC)OC=C(Cl)Cl | inactive |
| CCC(C)Nc1c([N+](=O)[O-])cc(C(C)(C)C)cc1[N+](=O)[O-] (configuration not stated) | inactive |
| N#CN | inactive |
| C#CCN1C(=O)COc2cc(F)c(N3C(=O)C4=C(CCCC4)C3=O)cc21 | inactive |
| O=C(NC(=O)c1c(F)cccc1F)Nc1ccc(OC(F)(F)C(F)OC(F)(F)F)c(Cl)c1 (configuration not stated) | inactive |
| Clc1ccccc1-c1nnc(-c2ccccc2Cl)nn1 | inactive |
| CCOC1Oc2ccc(OS(C)(=O)=O)cc2C1(C)C (configuration not stated) | inactive |
| O=[N+]([O-])/N=C1\NCCN1Cc1ccc(Cl)nc1 | inactive |
| CNC(=O)/C=C(\C)OP(=O)(OC)OC | inactive |
